# Source: PubChem BioAssay (NCI)
# This is part of a sample that, as a whole, favours compounds with a hit. Of some 83,000 tested, about 20% had one in any assay.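 Plates (96-well) were seeded with cells, treated with compound at one concentration, and incubated for 48 hours before percent growth was determined.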 Calls of active or inactive are those of the source. The calls were made as follows: active = growth percent below 10; inactive = the rest.
# Tested on: T-47D breast
# Test: NCI-60 one-dose screen, 48 h (100 = growth as untreated, 0 = no growth, -100 = all killed)
# Details: 10 µM unless noted
row,SMILES,growth
1,c1c[nH]c(CNC2CCCCC2)c1,105% (inactive)
2,COc1ccc2c(c1)CCCN2c1c2ccccc2nc2ccccc12,51.1% (inactive)
3,CC/C=C/C/C=C/C/C=C/C/C=C/C/C=C/C/C=C/CCC(=O)Nc1ccn([C@@H]2O[C@H](CO)[C@@H](O)C2(F)F)c(=O)n1,28.9% (inactive)
4,Cc1ccc2nc(NC(=O)CSc3nc(-c4ccccc4)c(C#N)c(=O)n3Cc3ccccc3)sc2c1,-80.8% (active)
5,NNC(=O)c1nc(N)n(-c2ccc(S(N)(=O)=O)cc2)n1,93.5% (inactive)
6,O=C(CC(SCc1ccccc1)c1ccccc1)c1ccccc1 (centres undefined),74.7% (inactive)
7,COC1=C(OC)C(=O)C(OC)=C(OC)C1=O,94.2% (inactive)
8,COC(=O)CCC1=C(C)C2=NC1=CC1=NC(=CC3=NC(=Cc4[nH]c(/c(=C(/C)O)c4C)=C2)C(C(C)=O)=C3C)C(C)=C1CCC(=O)OC,82.9% (inactive)
9,CC1=CN2C(=O)C3C4=C(CCCC4)SC3N=C2CN1c1c(C)cccc1C (centres undefined),81.1% (inactive)
10,O=C(Nc1cccc(Oc2nnc(Cl)c3ccccc23)c1)Nc1ccc(Cl)c(C(F)(F)F)c1,-24.6% (active)
11,CN1CCN(CCCOc2ccc3nc(Nc4ccc(F)c(F)c4)ccc3c2)CC1,14.6% (inactive)
12,COc1ccccc1NC(=O)N/C(N)=N/c1nc2ccccc2s1,52.2% (inactive)
13,Cc1ccc(Nc2nc(N)nc(CSCC(=O)NN)n2)cc1,102% (inactive)
14,CC1CC(C(C)(C)C)C(=O)C(C(C)(C)C)C1 (centres undefined),111% (inactive)
15,O=C(O)c1ccc2c(c1Cl)C(=O)c1ccccc1C2=O,101% (inactive)
16,N=c1sc(Cc2ccc(Cl)cc2)cn1CC(=O)c1ccc(F)cc1,64.6% (inactive)
17,CCCCn1c(=O)c2c(nc3n2CCCN3CCc2ccc(OCC(=O)NCCN(CC)CC)cc2)n(CCCC)c1=O,53.6% (inactive)
18,COc1ccc(NC(=O)c2nc(-c3cc(OC)c(OC)c(OC)c3)n(-c3cccc4ccccc34)n2)cc1OC,50.3% (inactive)
19,O=C1CCc2c(sc3[nH]c(=S)n(-c4ccc(OC(F)(F)F)cc4)c(=O)c23)C1,20.3% (inactive)

row,SMILES,growth
1,C[C@@]1(CCC#N)[C@H]2CC[C@@H]3[C@H]4[C@H](C(=O)/C=C/c5cccnc5)CC[C@]4(C#N)CC[C@@]3(C)[C@]2(C)CC[C@H]1C(=O)/C=C/c1cccnc1,65.2% (inactive)
2,Cc1c(C)c2c(c(C)c1OCC(=O)O)CC[C@@](C)(CCC[C@@H](C)CCC[C@@H](C)CCCC(C)C)O2,23.6% [50 µM] (inactive)
3,O=C(NCCCNc1cc(-c2cn(-c3ccccc3)nc2-c2cccc(O)c2)ccn1)c1ccc(F)cc1,-10.8% (active)
4,Cn1c(-c2c(N)n(Cc3ccc(C(F)(F)F)cc3)c3nc(C#N)c(C#N)nc23)nc2ccccc21,4.18% (active)
5,Nc1nc(N)c2c(n1)NC(c1ccccc1)C1CCc3ccccc3C1=N2 (centres undefined),30.7% (inactive)
6,COc1ccc2[nH]c(O)c(/C=c3/cc4c(c(-c5cc(OC)c(OC)c(OC)c5)n3)=Nc3ccccc3-4)c2c1,78.7% (inactive)
7,CCOC(=O)c1c2ncccc2n2c(=O)n(-c3ccccc3C)nnc12,89.9% (inactive)
8,COc1cccc(C(=O)NCCCNc2cc(-c3cn(-c4ccccc4)nc3-c3cccc(OC)c3)ccn2)c1,-4.96% (active)
9,N[C@@H](CCCCNCC(=O)O)C(=O)O,96.9% (inactive)
10,CC(CCc1ccc(Cl)c(Cl)c1)NCc1ccc(C(C)(C)C)cc1 (centres undefined),67.7% (inactive)
11,O=Cc1ccc(O)c2ncccc12,22.8% (inactive)
12,CCCCOc1nc2ccccc2cc1C1CNC(=O)c2ccccc2N1 (centres undefined),20.9% (inactive)
13,COc1ccc2occ(C3=C(c4c[nH]c5ccccc45)C(=O)N(O)C3=O)c2c1,76.1% (inactive)
14,N#CC1=C(NC=O)Oc2c(ccc3ccccc23)C1c1ccccc1 (centres undefined),25.2% (inactive)
15,Fc1c[c-]c(-c2ccccn2)c(F)c1.[CH3-].[Pt+2].c1ccc(P(C[PH+](c2ccccc2)c2ccccc2)c2ccccc2)cc1,-5.03% (active)
16,N=C1C(c2nc(-c3ccc(Br)cc3)cs2)=C(O)CN1CC1CCCO1 (centres undefined),95.7% (inactive)
17,NS(=O)(=O)c1cnccc1Sc1ccncc1S(N)(=O)=O,57% (inactive)
18,N#Cc1c(-c2ccccn2)[nH]c(=S)[nH]c1=O,94.4% (inactive)

# Tested on: BT-549 breast
# Test: as above
# Details: 10 µM unless noted
row,SMILES,growth
1,c1c[nH]c(CNC2CCCCC2)c1,105% (inactive)
2,COc1ccc2c(c1)CCCN2c1c2ccccc2nc2ccccc12,7.21% (active)
3,CC/C=C/C/C=C/C/C=C/C/C=C/C/C=C/C/C=C/CCC(=O)Nc1ccn([C@@H]2O[C@H](CO)[C@@H](O)C2(F)F)c(=O)n1,29.8% (inactive)
4,Cc1ccc2nc(NC(=O)CSc3nc(-c4ccccc4)c(C#N)c(=O)n3Cc3ccccc3)sc2c1,89.3% (inactive)
5,NNC(=O)c1nc(N)n(-c2ccc(S(N)(=O)=O)cc2)n1,92.7% (inactive)
6,O=C(CC(SCc1ccccc1)c1ccccc1)c1ccccc1 (centres undefined),94% (inactive)
7,COC1=C(OC)C(=O)C(OC)=C(OC)C1=O,101% (inactive)
8,COC(=O)CCC1=C(C)C2=NC1=CC1=NC(=CC3=NC(=Cc4[nH]c(/c(=C(/C)O)c4C)=C2)C(C(C)=O)=C3C)C(C)=C1CCC(=O)OC,100% (inactive)
9,CC1=CN2C(=O)C3C4=C(CCCC4)SC3N=C2CN1c1c(C)cccc1C (centres undefined),108% (inactive)
10,O=C(Nc1cccc(Oc2nnc(Cl)c3ccccc23)c1)Nc1ccc(Cl)c(C(F)(F)F)c1,-37.2% (active)
11,CN1CCN(CCCOc2ccc3nc(Nc4ccc(F)c(F)c4)ccc3c2)CC1,79.9% (inactive)
12,COc1ccccc1NC(=O)N/C(N)=N/c1nc2ccccc2s1,50.8% (inactive)
13,Cc1ccc(Nc2nc(N)nc(CSCC(=O)NN)n2)cc1,93.6% (inactive)
14,CC1CC(C(C)(C)C)C(=O)C(C(C)(C)C)C1 (centres undefined),110% (inactive)
15,O=C(O)c1ccc2c(c1Cl)C(=O)c1ccccc1C2=O,116% (inactive)
16,N=c1sc(Cc2ccc(Cl)cc2)cn1CC(=O)c1ccc(F)cc1,94.9% (inactive)
17,CCCCn1c(=O)c2c(nc3n2CCCN3CCc2ccc(OCC(=O)NCCN(CC)CC)cc2)n(CCCC)c1=O,67% (inactive)
18,COc1ccc(NC(=O)c2nc(-c3cc(OC)c(OC)c(OC)c3)n(-c3cccc4ccccc34)n2)cc1OC,46.3% (inactive)
19,O=C1CCc2c(sc3[nH]c(=S)n(-c4ccc(OC(F)(F)F)cc4)c(=O)c23)C1,38% (inactive)

row,SMILES,growth
1,C[C@@]1(CCC#N)[C@H]2CC[C@@H]3[C@H]4[C@H](C(=O)/C=C/c5cccnc5)CC[C@]4(C#N)CC[C@@]3(C)[C@]2(C)CC[C@H]1C(=O)/C=C/c1cccnc1,80.7% (inactive)
2,Cc1c(C)c2c(c(C)c1OCC(=O)O)CC[C@@](C)(CCC[C@@H](C)CCC[C@@H](C)CCCC(C)C)O2,-4.37% [50 µM] (active)
3,O=C(NCCCNc1cc(-c2cn(-c3ccccc3)nc2-c2cccc(O)c2)ccn1)c1ccc(F)cc1,-6.04% (active)
4,Cn1c(-c2c(N)n(Cc3ccc(C(F)(F)F)cc3)c3nc(C#N)c(C#N)nc23)nc2ccccc21,7.95% (active)
5,Nc1nc(N)c2c(n1)NC(c1ccccc1)C1CCc3ccccc3C1=N2 (centres undefined),39% (inactive)
6,COc1ccc2[nH]c(O)c(/C=c3/cc4c(c(-c5cc(OC)c(OC)c(OC)c5)n3)=Nc3ccccc3-4)c2c1,69.5% (inactive)
7,CCOC(=O)c1c2ncccc2n2c(=O)n(-c3ccccc3C)nnc12,104% (inactive)
8,COc1cccc(C(=O)NCCCNc2cc(-c3cn(-c4ccccc4)nc3-c3cccc(OC)c3)ccn2)c1,11% (inactive)
9,N[C@@H](CCCCNCC(=O)O)C(=O)O,111% (inactive)
10,CC(CCc1ccc(Cl)c(Cl)c1)NCc1ccc(C(C)(C)C)cc1 (centres undefined),68.9% (inactive)
11,O=Cc1ccc(O)c2ncccc12,-1.72% (active)
12,CCCCOc1nc2ccccc2cc1C1CNC(=O)c2ccccc2N1 (centres undefined),41% (inactive)
13,COc1ccc2occ(C3=C(c4c[nH]c5ccccc45)C(=O)N(O)C3=O)c2c1,84.2% (inactive)
14,N#CC1=C(NC=O)Oc2c(ccc3ccccc23)C1c1ccccc1 (centres undefined),25.9% (inactive)
15,Fc1c[c-]c(-c2ccccn2)c(F)c1.[CH3-].[Pt+2].c1ccc(P(C[PH+](c2ccccc2)c2ccccc2)c2ccccc2)cc1,-28.1% (active)
16,N=C1C(c2nc(-c3ccc(Br)cc3)cs2)=C(O)CN1CC1CCCO1 (centres undefined),106% (inactive)
17,NS(=O)(=O)c1cnccc1Sc1ccncc1S(N)(=O)=O,96.4% (inactive)
18,N#Cc1c(-c2ccccn2)[nH]c(=S)[nH]c1=O,102% (inactive)
